NCOA1 inh: SRC1 coactivator transcriptional activity inhibitors, primary screen, cell-based, luminescence | Nuclear receptor coactivator 1 (Homo sapiens), Q15788 | HEK293 GAL4-SRC1 luciferase reporter | inhibition, % at 3.6 µM | 360,000 compounds, 0.12% hits;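 active = inhibition above the campaign mean plus 3 SD, with each screening campaign given its own cutoff, cut at about 60% in these data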;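 also: 0% = DMSO treated cells and 100% = gossypol at 36 µM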
SRC2 inh: inhibition of GAL4-SRC2 driven luciferase reporter, primary screen, SRC2 inhibitor project, cell-based, luminescence. Nuclear receptor coactivator 2 (Homo sapiens), Q15596. HEK293 GAL4-SRC2 luciferase reporter. inhibition, % at 9 µM. 370,000 compounds, 0.17% hits. AID 651957, 2012;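 active = inhibition above the mean inhibition of all tested compounds plus 3 SD, set per campaign, cut at about 52% in these data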;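 also: 0% = DMSO treated cells and 100% = cells given Gossypol at 36 µM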
Gli-Sufu block: Gli-Sufu pathway antagonists, primary screen, luciferase luminescence, Sufu-KO-LIGHT cells, uHTS | Sufu-KO-LIGHT fibroblasts, Gli luciferase reporter luminescence | inhibition, % at 5 µM | 340,000 compounds, 0.74% hits | AID 588413, 2011;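 active = inhibition above about 55%, limit read from the data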;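 also: 0% = DMSO-treated cells and 100% = wells with medium but no cells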
NR2F2 inh: NR2F2 transcriptional activity inhibitors, primary screen, cell-based, luciferase reporter, HEK293T, luminescence; COUP transcription factor 2 (Homo sapiens), P24468; HEK293T NGFI-A luciferase reporter; inhibition, % at 8.6 µM; 370,000 compounds, 0.7% hits; AID 686940, 2013;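 active = inhibition above a per-plate cutoff, mean inhibition of test wells between control levels plus 3 SD, cut at about 38% in these data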;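 also: cells cotransfected with COUP-TFII expression vector driving the NGFI-A reporter; 0% = median of COUP-TF2 test wells and 100% = reporter-only cells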
LRH-1 inv ag: LRH-1 (NR5A2) inverse agonists, primary screen, cell-based, luminescence, HEK293T, StAR-luciferase reporter. 360,000 compounds, 0.13% hits. Nuclear receptor subfamily 5 group A member 2 (Homo sapiens), O00482. LRH-1 transfected, 24 h. AID 602396, 2012. inhibition, % at 3.6 µM;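 active = inhibition above the mean inhibition of all tested compounds plus 3 SD, cut at about 73% in these data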;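 also: 0% = DMSO wells and 100% = reporter-only cells lacking LRH-1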
Target sequence (O00482 whole entry, looked up): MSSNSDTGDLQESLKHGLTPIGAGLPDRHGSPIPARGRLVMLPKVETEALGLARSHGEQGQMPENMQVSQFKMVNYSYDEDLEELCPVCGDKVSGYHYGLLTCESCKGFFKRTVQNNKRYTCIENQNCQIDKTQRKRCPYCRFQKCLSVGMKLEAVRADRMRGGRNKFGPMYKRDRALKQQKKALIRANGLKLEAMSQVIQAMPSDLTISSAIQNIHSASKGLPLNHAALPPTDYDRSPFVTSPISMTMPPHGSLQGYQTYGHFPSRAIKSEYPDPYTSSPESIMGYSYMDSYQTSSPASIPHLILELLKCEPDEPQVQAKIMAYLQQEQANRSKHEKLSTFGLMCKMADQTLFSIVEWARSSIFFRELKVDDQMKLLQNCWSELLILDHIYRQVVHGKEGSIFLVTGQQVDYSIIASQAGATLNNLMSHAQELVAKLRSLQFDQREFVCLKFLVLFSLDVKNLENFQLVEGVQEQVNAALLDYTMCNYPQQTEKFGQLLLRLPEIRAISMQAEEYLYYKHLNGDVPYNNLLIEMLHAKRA
NCOA3 inh: SRC3 coactivator transcriptional activity inhibitors, primary screen, cell-based, luminescence | AID 588352, 2011 | 360,000 compounds, 0.17% hits | HEK293 GAL4-SRC3 luciferase reporter | Nuclear receptor coactivator 3 (Homo sapiens), Q9Y6Q9 | inhibition, % at 3.6 µM;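 active = inhibition above a per-campaign cutoff, the mean of all compounds plus 3 SD, cut at about 60% in these data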;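 also: 0% = DMSO-treated cells and 100% = gossypol-treated cells at 36 µM; higher means less SRC3-driven luciferase light from the GAL4 reporter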
Gli antag conf: Gli-SUFU pathway antagonists, confirmation, single concentration, luciferase luminescence, Sufu-KO-LIGHT cells. shares compounds with Gli-Sufu block. Gli luciferase reporter. inhibition, % at 5 µM. 2,500 compounds, 40% hits. AID 602428, 2012;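 active = mean inhibition at 5 µM reaching about 45%, limit read from the data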;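 also: plate controls were DMSO-treated cells for no effect and wells lacking cells for full effect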
Gli cytotox: cytotoxicity in Sufu-KO-LIGHT cells, confirmation, cytotoxicity control for Gli-SUFU antagonist project, cell-based, ATP luminescence, single concentration; shares compounds with Gli-Sufu block; cytotoxicity, % at 5 µM; 2,500 compounds, 32% hits; AID 651994, 2013;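 active = mean cytotoxicity at 5 µM above about 25%, limit read from the data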;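 also: cells exposed to compound overnight for roughly 16 to 18 hours; plate controls were DMSO wells with cells for no effect and medium without cells for full effect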
Wnt3a cs: Wnt3a reporter signal inhibition, confirmation, counter-screen for Gli-SUFU antagonist project, Wnt-LIGHT cells, luminescence, single concentration; shares compounds with Gli-Sufu block; Wnt3a-driven luciferase reporter; inhibition, % at 6.25 µM; 2,500 compounds, 20% hits;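 active = mean inhibition above about 25%, limit read from the data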
The depositor's hits bear a star; nt = no result given. A selection: hits, their analogues and other compounds. The true share with any hit is near 1.3%.

SMILES	NCOA1 inh	SRC2 inh	Gli-Sufu block	NR2F2 inh	LRH-1 inv ag	NCOA3 inh	Gli antag conf	Gli cytotox	Wnt3a cs
C=CCNc1cccc2c1S(=O)(=O)N[C@@H](Cc1ccccc1)CO2	nt	21	nt	17	nt	nt	nt	nt	nt
CC(C)n1c(-c2ccco2)csc1=Nc1cccnc1	9	15	50	19	18	16	51*	25*	18
CCc1nnc(NC(=O)CCC(=O)NCC2CCCO2)s1 (stereo not drawn)	8	3	50	10	5	-6	22	23	-14
COc1ccccc1-c1nnc(SCC(=O)Nc2ccc(Cl)cc2Cl)o1	-19	-9	3	12	0	-9	nt	nt	nt
COc1cccc(/C=N/NC(=O)C(=O)Nc2ccccc2OC(F)(F)C(F)F)c1	14	2	-2	-7	7	19	nt	nt	nt
CN1CCN(C(=O)CCNC(=O)Cn2ccc3ccccc3c2=O)CC1	-3	-41	99*	-6	6	-9	10	2	-9
CC(=O)Nc1ccc(C(=O)NNS(=O)(=O)c2ccc(C)cc2)cc1	13	-29	3	14	0	20	nt	nt	nt
CCNC(=S)N(CCc1cccc(C)c1)Cc1cc2cc(OC)c(OC)cc2[nH]c1=O	5	-46	52	1	1	20	14	25	-22
Cc1ccc2[nH]c(=O)c(CN(Cc3cccs3)Cc3nnnn3CC3CCCO3)cc2c1 (stereo not drawn)	-6	-9	54	21	30	-19	21	14	-17
CC1CC(C)CN(CCCNC(=O)c2ccc(CS(=O)(=O)Cc3cccc(Cl)c3)o2)C1 (stereo not drawn)	-3	10	54	-3	8	3	26	9	-33
Cn1c(N2CCCC2)nc2c1c(=O)n(Cc1ccc(F)cc1)c(=O)n2C	-13	0	53	8	16	5	12	2	-20
O=C(NC1CCCCN(Cc2cccc(C(F)(F)F)c2)C1=O)c1ccc(Cl)cc1 (stereo not drawn)	nt	16	nt	29	nt	nt	nt	nt	nt
COC(=O)/C(=N\Nc1ccc(Cl)cc1)Sc1nnc(-c2ccc(OC)cc2)n1C	16	-7	80*	-20	10	16	15	24	-16
COc1ccc(-c2cc(-c3nnc(SCC(=O)Nc4ccc(OCc5ccccc5)cc4)n3N)[nH]n2)cc1	nt	4	nt	-31	nt	nt	nt	nt	nt
COc1cccc(N(CC(=O)Nc2cccc(C(C)=O)c2)S(C)(=O)=O)c1	10	-3	77*	-8	6	6	12	16	-21
CCOC(=O)c1ccc2c(c1)n(CC)c(/C=C/Nc1ccccc1)[n+]2CC	14	-1	54	-3	-14	21	53*	34*	-13
O=C(CSc1nc(C2CC2)nc2c1cnn2-c1ccccc1)Nc1c[nH]c(=O)[nH]c1=O	-42	13	99*	10	2	6	30	2	17
O=C(N/N=C/c1ccccc1Cl)c1[nH]c2ccc(Br)cc2c1-c1ccccc1	-3	8	68*	4	26	15	58*	61*	-17
Cc1ccc(-c2cc(-c3nnc(SCC(=O)Nc4ccc(OCc5ccccc5)cc4)n3N)[nH]n2)cc1	nt	-13	nt	8	nt	nt	nt	nt	nt
CC(=O)N(c1ccc(Cl)cc1)c1c[nH]c2ccccc12	13	-4	56*	14	36	9	14	8	-11
CN1CCCCC(NC(=O)C23CC4CC(CC(C4)C2)C3)C1=O (stereo not drawn)	nt	13	nt	-1	nt	nt	nt	nt	nt
O=C1/C(=C/c2cccnc2)CC/C1=C\c1cccnc1	-36	9	8	-3	11	8	nt	nt	nt
